Read-out in assay [1]: Interleukin 17F (IL17F), IL17F (gene 112744)
The experiment in a line: BSK_BT_xIL17F: BioMAP Diversity Plus: BT Assay for Interleukin 17F (IL17F) Biomarker Activity (AID 2284243). The conditions noted are these: primary human B cells with PBMC. In outline:
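B cell/PBMC co-culture (human primary), 24 h compound exposure; sIL-17F by Luminex xMAP; gain-of-signal fit vs DMSO baseline.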

Read-out in assay [2]: Actin alpha 1 (ACTA1), ACTA1 (gene 58)
Description: BSK_MyoF_ACTA1: BioMAP Diversity Plus: MyoF Assay for Actin alpha 1 (ACTA1) Biomarker Activity (AID 2284244). The conditions noted are these: primary human lung fibroblasts. In outline: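 MyoF fibroblast system (human lung); a-SMA quantified via ELISA at 24 h; DMSO-normalised, gain-of-signal endpoint.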

Read-out in assay [3]: Interleukin 2 (IL2), IL2 (gene 3558)
The experiment in a line: BSK_BT_xIL2: BioMAP Diversity Plus: BT Assay for Interleukin 2 (IL2) Biomarker Activity (AID 2284245). The conditions noted are these: primary human B cells with PBMC. The method in brief:
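Co-cultures of primary human B cells and PBMC are treated with chemical and sampled at 24 h. IL-2 secretion is quantified by Luminex xMAP, with DMSO-treated wells as baseline.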

Read-out in assay [4]: Basic fibroblast growth factor (bFGF), FGF2 (gene 2247)
The experiment in a line: BSK_MyoF_bFGF: BioMAP Diversity Plus: MyoF Assay for Basic fibroblast growth factor (bFGF) Biomarker Activity (AID 2284246). The conditions noted are these: primary human lung fibroblasts. In outline:
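Fibroblasts from human lung, 24 h dosing. bFGF by ELISA; gain of signal over DMSO.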

Read-out in assay [5]: Collagen IV, COL4A1 (gene 1282)
Description: BSK_MyoF_CollagenIV: BioMAP Diversity Plus: MyoF Assay for Collagen IV Biomarker Activity (AID 2284247). Conditions: primary human lung fibroblasts. In outline: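 Lung fibroblasts (human primary) treated with chemicals were assayed after 24 h for Collagen IV using an ELISA, with DMSO serving as negative control and baseline for a positive-direction fit.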

Read-out in assay [6]: Monokine induced gamma interferon (MIG), CXCL9 (gene 4283)
Description: BSK_KF3CT_MIG: BioMAP Diversity Plus: KF3CT Assay for Monokine induced gamma interferon (MIG) Biomarker Activity (AID 2284248). The conditions noted are these: primary human keratinocytes with fibroblasts. The method in brief:
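Human keratinocyte plus foreskin fibroblast primary co-culture dosed with test chemical for 24 h; MIG level measured by ELISA and fitted in the positive direction against DMSO as baseline.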

Read-out in assay [7]: Vascular cell adhesion molecule 1 (VCAM1), VCAM1 (gene 7412)
The experiment in a line: BSK_BF4T_VCAM1: BioMAP Diversity Plus: BF4T Assay for Vascular cell adhesion molecule 1 (VCAM1) Biomarker Activity (AID 2284249). The conditions noted are these: primary human bronchial epithelial cells with fibroblasts. In outline: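 Cell-surface VCAM-1 quantified by ELISA after 24 h chemical exposure of human bronchial epithelial/dermal fibroblast co-cultures, with SRB staining in parallel wells for cytotoxicity; DMSO baseline, positive-direction fitting.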

Read-out in assay [8]: Collagen I, COL1A1 (gene 1277)
The experiment in a line: BSK_hDFCGF_CollagenI: BioMAP Diversity Plus: hDFCGF Assay for Collagen I Biomarker Activity (AID 2284250). The conditions noted are these: primary human foreskin fibroblasts. In outline:
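Readout: Collagen I by ELISA after 24 h compound treatment of primary human foreskin fibroblasts. Endpoint analysed for increases relative to DMSO; total protein by SRB in parallel wells flagged cytotoxicity.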

Read-out in assay [9]: Interferon-inducible T-cell alpha chemoattractant (ITAC), CXCL11 (gene 6373)
Description: BSK_hDFCGF_ITAC: BioMAP Diversity Plus: hDFCGF Assay for Interferon-inducible T-cell alpha chemoattractant (ITAC) Biomarker Activity (AID 2284251). Conditions: primary human foreskin fibroblasts. In outline: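 I-TAC levels were read by ELISA on human dermal foreskin fibroblast primary cultures 24 h after dosing, analysed against DMSO in the positive direction. Cytotoxicity was assessed alongside by sulforhodamine B total-protein staining.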

Read-out in assay [10]: Plasminogen activator inhibitor-1 (PAI1), SERPINE1 (gene 5054)
The experiment in a line: BSK_KF3CT_PAI1: BioMAP Diversity Plus: KF3CT Assay for Plasminogen activator inhibitor-1 (PAI1) Biomarker Activity (AID 2284252). The conditions noted are these: primary human keratinocytes with fibroblasts. In outline: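 In this co-culture of primary human keratinocytes and foreskin fibroblasts, PAI-1 was measured by ELISA at 24 h and fitted upward from DMSO.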

Where “and” joins values, the source holds several entries; their conditions need not be identical. Identical values can stand only once. The source holds several records for some structures; these can differ, active in one and inactive in another. Calls of active or inactive are those of the source. How the source made its calls: active means hit-call score of the fitted dose curve at least 0.9, where 1 is the maximum; inactive means score below 0.9.

Regarding `FC(F)(F)C(F)(F)C(F)(F)C(F)(F)C(F)(F)C(F)(F)CCS`, the result in assay [1], in assay [2], in [3], in assay [4], in assay [5] and in assay [6] was inactive. The result in assay [7], in assay [8], in [9] and in assay [10] was inactive.

For the molecule `CC(=O)Nc1ccc(N=Nc2cc(C)ccc2O)cc1`, the result in assay [1], in [2], in [3] and in assay [4] was inactive. Also, in assay [5], the AC50 (commonly the midpoint of the concentration-response curve, whichever way the signal moves) is 10.6 µM (active).

Consider `CCc1ccc(C(c2ccc(CC)cc2)C(Cl)Cl)cc1`, for which the AC50 in assay [1] is 29.7 µM (active); in assay [2], 7.07 µM (active); in assay [3], 30.3 µM (active); in [4] it was 28.9 µM (active). Further, the outcome in assay [5] was inactive.

Turning to `FC(F)(F)C(F)(F)C(F)(F)C(F)(F)C(F)(F)C(F)(F)CC1CO1` (stereo unspecified), the result in [1], in [2], in assay [3], in assay [4], in assay [5] and in assay [6] was inactive. Further, the result in assay [7], in assay [8], in [9] and in assay [10] was inactive.

For `CC(CCl)OP(=O)(OC(C)CCl)OC(C)CCl` (stereo unspecified), the outcome in assay [1], in assay [2], in assay [3], in assay [4] and in assay [5] was inactive.

Regarding `OCC(F)(F)C(F)(F)C(F)(F)C(F)F`, the outcome in assay [1], in [2], in [3], in assay [4], in [5] and in assay [6] was inactive. Moreover, the outcome in assay [7], in assay [8], in [9] and in [10] was inactive. In assay [10], the AC50 was 1.23 µM (active).

Turning to `N=C(N)C(F)(F)C(F)(F)C(F)(F)C(F)(F)C(F)(F)C(F)(F)C(F)(F)F`, the AC50 is 31.7 µM (active) in assay [1]; 45.7 µM (active) in [3]; 30 µM (active) in assay [8]; 57.6 µM (active) and 52.7 µM (active) in [9]. Also, the result in assay [1], in assay [3], in assay [4], in assay [5], in assay [6] and in assay [7] was inactive. The outcome in assay [8] and in assay [10] was inactive.

`NC(=O)C(F)(F)C(F)(F)C(F)(F)C(F)(F)F`: the outcome in [1], in [2], in [3], in [4], in assay [5] and in assay [6] was inactive. For the same molecule, the outcome in assay [7], in assay [8], in assay [9] and in assay [10] was inactive.

As for `C=CC(F)(F)C(F)(F)C(F)(F)C(F)(F)C(F)(F)C(F)(F)C(F)(F)C(F)(F)C=C`, the outcome in assay [1], in assay [2], in assay [3], in assay [4], in [5] and in assay [6] was inactive. The result in assay [7], in assay [8], in assay [9] and in assay [10] was inactive.

Regarding `Oc1ccc(Nc2ccccc2)cc1`, the concentration at half-maximal activity (AC50) is 27.7 µM (active) in assay [1] and 37.2 µM (active) in [3]. Further, the result in assay [4] and in assay [5] was inactive.

For `CCCCOCCOCCOC(=O)CCCCC(=O)OCCOCCOCCCC`, the result in assay [1], in assay [2], in assay [3], in assay [4] and in [5] was inactive.

As for `O=S(=O)(OCCOC(F)(F)F)C(F)(F)F`, the result in assay [1], in assay [2], in assay [3], in assay [4], in assay [5] and in [6] was inactive. The outcome in assay [7], in assay [8], in [9] and in assay [10] was inactive.

Take `OCCCC(F)(F)C(F)(F)C(F)(F)C(F)(F)C(F)(F)C(F)(F)C(F)(F)F`: the AC50 in assay [1] is 17.8 µM (active) and 18.5 µM (active); in assay [2], 37.7 µM (active) and 44.6 µM (active); in assay [3], 20.5 µM (active) and 33.2 µM (active); in [4], 50.9 µM (active) and 57.8 µM (active); in assay [5] it was 49.5 µM (active) and 48.3 µM (active); in [6], 25.7 µM (active) and 54.8 µM (active). For the same molecule, the AC50 in [7] was 38.1 µM (active) and 42.2 µM (active); in assay [8], 15.8 µM (active) and 7.13 µM (active); in assay [9], 13 µM (active) and 11.8 µM (active); in [10], 21.7 µM (active) and 46.1 µM (active).

`CS(C)(=O)=O`: the result in [1], in [2], in [3], in assay [4] and in [5] was inactive.

Regarding `O=C(O)C(F)(OC(F)(F)C(F)(OC(F)(F)C(F)(F)C(F)(F)F)C(F)(F)F)C(F)(F)F` (stereo unspecified), the outcome in [1], in assay [2], in [3], in assay [4], in [5] and in assay [6] was inactive. Moreover, the outcome in assay [7], in [8], in assay [9] and in assay [10] was inactive.

Consider `O=C(Cl)C(F)(F)C(F)(F)C(F)(F)C(F)(F)C(F)(F)C(F)(F)C(F)(F)C(F)(F)F`, for which the result in assay [1], in assay [3], in assay [4], in [6] and in [8] was inactive. Further, the AC50 in assay [2] is 23.6 µM (active) and 43.7 µM (active) and 30 µM (active); in [5] it was 18.7 µM (active) and 20.4 µM (active) and 21.3 µM (active); in assay [7] it was 38.9 µM (active) and 47.4 µM (active) and 45.5 µM (active); in assay [9], 20.4 µM (active) and 48.2 µM (active) and 30 µM (active); in assay [10] it was 41.1 µM (active) and 38.8 µM (active) and 22.7 µM (active).

Regarding `O[Si](c1ccccc1)(c1ccccc1)c1ccccc1`, the half-maximal activity concentration (AC50) in assay [1] is 32.6 µM (active); in assay [2], 20 µM (active); in assay [3] it was 31.3 µM (active). For the same molecule, the result in assay [4] and in assay [5] was inactive.

In the case of `CCCCNc1ccccc1`, the result in [1], in assay [3], in [4] and in assay [5] was inactive.

On to `O=C(O)C(F)(F)C(F)(F)C(F)F`, for which the outcome in assay [1], in assay [2], in assay [3], in assay [4], in assay [5] and in [6] was inactive. For the same molecule, the outcome in assay [7], in assay [8], in [9] and in assay [10] was inactive.
